From PubChem BioAssay AID771 (SRMLSC, 2007) come the findings set out here.

SMILES strings stand for the structures. Among all 3,300 compounds or so, about 55 (2%) were called active. This is one part of a sample in which actives are shown more often than they occur.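 The calls were made as follows: active = growth inhibition above 90%, meaning viable cell count by imaging cut by more than 90% versus vehicle controls; inactive = growth inhibition below 90%.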

A short description of the assay: HT29 colon tumor cell growth inhibition, primary screen, imaging, high content imaging, 48 h, CellTiter-Glo (AID 771).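 As to condensed nuclei: condensed means Hoechst nuclear area under control median minus 1.5 SD.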 Conditions: HCS imaging cell count, at 10 µM, stronger effect = higher value; for condensed nuclei: measured here: percent cells with condensed nuclei. (In general: Cellular ATP, detected with luciferase, serves as a proxy for viable cell number.)
The mark [1] stands for this setting: measured here: ATP CellTiter-Glo viability inhibition.

With `CC(C)Cc1[nH]c(=O)c(C#N)c2c1COC(C)(C)C2`, the growth inhibition is -9.54% (inactive) and the condensed nuclei came out at 1.96%. For the same molecule, under setting [1], the growth inhibition was 6.82%.
For the molecule `C=CCOC(=O)C1=C(C)NC(SCC(=O)Nc2ccc(C)c(Cl)c2)=C(C#N)C1c1ccco1` (stereo not drawn), the growth inhibition was 91.3% (active) and the condensed nuclei worked out at 8.14%. Further, under setting [1], the growth inhibition came to 45.8%.
Taken in the same sequence, the figures for `CCOC(=O)c1c(-c2cccs2)csc1NC(=O)CCCC(=O)O` were 5.6% (inactive), 1.96% and 4.31%.
On the same counts, the results for `Cc1ccc2[nH]c3c(N4CCN(Cc5ccccc5)CC4)ncnc3c2c1` are 16% (inactive), 2.02% and -1.83%.
On to `CCCOC(=O)CSC1=C(C#N)C(c2ccc3c(c2)OCO3)CC(=O)N1` (stereo not drawn), for which the growth inhibition is 75.6% (inactive) and the condensed nuclei amounted to 7.29%. The growth inhibition under setting [1] was determined as 56.6%.
Taken in the same sequence, the figures for `COc1ccc(OC)c(C(O)c2coc3ccc(O)c(CN4CCOCC4)c23)c1` (stereo not drawn) were -2.41% (inactive), 4.2% and -6.82%.
Taken in the same sequence, the figures for `Cc1cccc(OCc2nc(C)cc(=O)[nH]2)c1` were 37.9% (inactive), 2.19% and 1.04%.
As for `CCC1(C)Cc2c(sc3c2c(=O)n(C)c2nnc(SCC(=O)c4ccc(Cl)cc4)n32)CO1` (stereo not drawn), the growth inhibition is 0.56% (inactive) and the condensed nuclei amounted to 13.8%. Also, the growth inhibition under setting [1] turned out to be 9.73%.
`COc1cccc(C2/C(=C(/O)c3cnn(-c4ccccc4)c3C)C(=O)C(=O)N2CCN(C)C)c1` (stereo not drawn): the growth inhibition was 51.1% (inactive) and the condensed nuclei was found to be 1.69%. Further, under setting [1], the growth inhibition was -8.25%.
On the same counts, the results for `CCOC(=O)Oc1ccc2c(c1)C(C)=CC(C)(C)N2C(=O)OCC` are 44.5% (inactive), 1.63% and 33.4%.
Taken in the same sequence, the figures for `CC(=O)/C=C(\C)NCCNc1c(F)c(F)c(CO)c(F)c1F` were 23.4% (inactive), 1.42% and 0.5%.
As for `CCCOc1ccc(/C(O)=C2/C(=O)C(=O)N(CCN3CCOCC3)C2c2ccccc2)cc1` (stereo not drawn), the growth inhibition was 6.6% (inactive) and the condensed nuclei came out at 3.56%. Further, under setting [1], the growth inhibition was -7.42%.
On the same counts, the results for `CC(C)CNC(=O)c1c(N)n(/N=C/c2ccccn2)c2nc3ccccc3nc12` are -40% (inactive), 2.54% and -5.64%.
On the same counts, the results for `Cc1cccc(-n2ncc3c(NCc4ccco4)ncnc32)c1` are 90.8% (active), 5.66% and 68.2%.
As to `CCCCOC(=O)CSC1=C(C#N)C(c2ccc3c(c2)OCO3)CC(=O)N1` (stereo not drawn), the growth inhibition is -15.7% (inactive) and the condensed nuclei is 2.23%. In addition, the growth inhibition under setting [1] is -8.71%.
Regarding `CCn1cc(C(=O)NCCc2ccccc2)c(=O)c2cc(F)c(N3CCN(C)CC3)cc21`, the growth inhibition is 97% (active) and the condensed nuclei came out at 14.8%. For the same molecule, the growth inhibition under setting [1] worked out at 89.7%.
For the molecule `COc1ccc(C(=O)CSC2=C(C#N)C3(CCCCC3)C(C#N)=C(N)N2)cc1`, the growth inhibition is 27% (inactive) and the condensed nuclei worked out at 7.53%. In addition, the growth inhibition under setting [1] worked out at 4.09%.
For `Fc1ccc2[nH]c3c(N4CCSCC4)ncnc3c2c1`, the growth inhibition was 38.7% (inactive) and the condensed nuclei turned out to be 4.52%. Besides, the growth inhibition under setting [1] is 37.9%.
Consider `COc1cc(/C=C/C(=O)CC(=O)/C=C/c2ccc(O)c(OC)c2)ccc1O`, for which the growth inhibition was 95.8% (active) and the condensed nuclei worked out at 35.4%.
For the molecule `Fc1ccc2[nH]c3c(N4CCN(Cc5ccc6c(c5)OCO6)CC4)ncnc3c2c1`, the growth inhibition is 97.9% (active) and the condensed nuclei is 29%. Further, the growth inhibition under setting [1] worked out at 92.8%.
Take `CC(CN1c2ccccc2Sc2ccccc21)N(C)C` (stereo not drawn): the growth inhibition was 65.5% (inactive) and the condensed nuclei came out at 6.11%.
Turning to `N#CC1=C(SCC(=O)c2ccccc2)NC2=C(C(=O)CCC2)C1c1ccco1` (stereo not drawn), the growth inhibition is 94.2% (active) and the condensed nuclei came to 25.7%. For the same molecule, under setting [1], the growth inhibition worked out at 71.1%.
Taken in the same sequence, the figures for `COC(=O)c1[nH]c2cc(OC)ccc2c1NC(=O)CCN1CCCC(C)(C)C1` were 5.81% (inactive), 1.83% and 8.79%.
With `C[C@]12CC[C@@H]3c4ccc(O[C@@H]5O[C@H](C(=O)O)[C@@H](O)[C@H](O)[C@H]5O)cc4CC[C@H]3[C@@H]1C[C@@H](O)[C@@H]2O`, the growth inhibition is -7.06% (inactive) and the condensed nuclei is 1.8%.
In the case of `CC1CN(C2CCN(C(=O)c3ccccc3Cl)CC2)CC(C)O1` (stereo not drawn), the growth inhibition was -18.6% (inactive) and the condensed nuclei stood at 4.01%. The growth inhibition under setting [1] came out at -39.5%.
Regarding `CCCCCNC(=O)c1c(N)n(/N=C/c2ccco2)c2nc3ccccc3nc12`, the growth inhibition is 44.5% (inactive) and the condensed nuclei amounted to 0.77%. In addition, the growth inhibition under setting [1] is 5.72%.
As to `CCN(CC)CCN1C(=O)C(=O)/C(=C(/O)c2c(C)[nH]c(C(=O)OC)c2C)C1c1ccccc1` (stereo not drawn), the growth inhibition was 29.2% (inactive) and the condensed nuclei came out at 11%. The growth inhibition under setting [1] came to 26.4%.
Taken in the same sequence, the figures for `CN1CCc2c(C#N)c(N3CCCCC3)nc(NCc3ccccc3)c2C1` were 94.8% (active), 19.2% and 84.9%.
On the same counts, the results for `Cc1c(N=Cc2c(O)n(C3CCCCC3)c(=O)[nH]c2=O)c(=O)n(-c2ccccc2)n1C` are -40.9% (inactive), 2.12% and -6.25%.
Taken in the same sequence, the figures for `OCCNc1ncnc2c1c(-c1ccccc1)c(-c1ccccc1)n2Cc1ccco1` were 37.6% (inactive), 3.02% and 15.3%.
For `COCCNC(=O)c1c(N)n(CCC2=CCCCC2)c2nc3ccccc3nc12`, the growth inhibition is 39.4% (inactive) and the condensed nuclei was 2.68%. Besides, the growth inhibition under setting [1] was 20.4%.
In the case of `CCOC(=O)c1[nH]c2ccc(F)cc2c1N=C(C)N(CC)CC`, the growth inhibition is -6.13% (inactive) and the condensed nuclei was found to be 2.07%. Further, the growth inhibition under setting [1] was -22.6%.
Consider `CCC1(C)Cc2ccccc2-c2nc(NCCO)n(-c3ccccc3)c(=O)c21` (stereo not drawn), for which the growth inhibition was 60.4% (inactive) and the condensed nuclei is 2.11%. Under setting [1], the growth inhibition is 4.3%.
Regarding `Cc1ccc(CNC(=O)c2cc3c(=O)n4ccccc4nc3n(Cc3ccco3)c2=N)cc1`, the growth inhibition was 38.7% (inactive) and the condensed nuclei is 1.03%. Under setting [1], the growth inhibition was 10.6%.
On the same counts, the results for `C=CCNc1nc(N2CCCCC2)c(C#N)c2c1CN(Cc1ccccc1)CC2` are 71.7% (inactive), 2.73% and 37%.
On the same counts, the results for `CNC(=O)Nc1cccc(NC(=O)NC)n1` are 24.6% (inactive), 0.95% and 6.59%.
`CCCCOc1ccccc1C(=O)NCCCC(=O)O`: the growth inhibition was 45.1% (inactive) and the condensed nuclei is 2.4%. Also, under setting [1], the growth inhibition was 27.4%.
